Results: PubChem BioAssay (NCI)
About 83,000 compounds went through this panel and 20% of them were active in at least one assay; those are over-represented in the sample as a whole.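 Values shown are percent growth following 48 h exposure of cells in 96-well plates to a single concentration of compound; below 10 was considered active.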 Calls of active or inactive are those of the source.

What was measured:
Assay in all cases: NCI-60 one-dose screen, 48 h (100 = growth as untreated, 0 = no growth, -100 = all killed)
Conditions in all cases: 10 µM unless noted
[1] = tested on: NCI-H23 lung
[2] = tested on: NCI-H226 lung
[3] = tested on: NCI-H322M lung
[4] = tested on: HOP-62 NSCLC
[5] = tested on: NCI-H460 lung
[6] = tested on: HOP-92 NSCLC
[7] = tested on: NCI-H522 lung
[8] = tested on: A549/ATCC NSCLC
[9] = tested on: 786-0 renal
[10] = tested on: COLO 205 colon
[11] = tested on: DU-145 prostate
[12] = tested on: K-562 leukemia
[13] = tested on: MALME-3M melanoma
[14] = tested on: MDA-MB-231 breast
[15] = tested on: RXF 393 renal
[16] = tested on: SF-268 CNS
[17] = tested on: SF-295 CNS
[18] = tested on: SF-539 CNS
[19] = tested on: UACC-257 melanoma
[20] = tested on: M14 melanoma

Measured: growth

O=C1CC23OC(C(O)c4ccccc4N12)C1C(c2ccccc2)=NOC13 (centres undefined)
inactive: [1] 66.7% | [2] 82% | [3] 79.7% | [4] 68.5% | [5] 76.5% | [6] 43.3% | [7] 40.8% | [8] 82.9% | [9] 37.2% | [10] 50.6% | [11] 81.9% | [12] 16.1% | [13] 49.8% | [14] 52.9% | [15] 71.5% | [16] 64.1% | [17] 42.3% | [18] 50% | [19] 89.2%

CCCCCCC/C=C/[C@H]1O[C@]23C(=O)C[C@@]4(C[C@@H](OC5OC(CO)C(O)C(O)C5O)C[C@@H]4[C@H]2C=C1C)OC3=O (some centres undefined)
active: [7] -44.7% | [9] 5.03% | [12] 9.99% | [13] 7.25% | [14] 5.73% | [15] -43.7% | [18] -14.3%
inactive: [1] 40.8% | [2] 65.2% | [3] 56.2% | [4] 17.3% | [5] 49% | [6] 59% | [8] 62.2% | [10] 35.9% | [11] 39.8% | [16] 48.3% | [17] 58.5% | [19] 29%

CCCNc1nc(C)[nH]c(=O)c1S
inactive: [1] 102% | [2] 122% | [3] 85.3% | [4] 119% | [5] 111% | [7] 91% | [8] 110% | [9] 110% | [10] 115% | [11] 91.3% | [12] 95% | [13] 112% | [14] 103% | [15] 118% | [16] 101% | [17] 119% | [18] 115% | [19] 108%
active: [6] -2.9%

O=C(CCl)N1CCCc2ccccc21
inactive: [1] 101% | [2] 101% | [3] 94% | [4] 107% | [5] 99.3% | [6] 97.2% | [7] 96.8% | [8] 109% | [9] 104% | [10] 108% | [11] 97.7% | [12] 101% | [13] 98.3% | [14] 99.5% | [15] 89.1% | [16] 94.9% | [17] 95.7% | [18] 103% | [19] 107%

CCN(CC)CC#CCOC(=O)[C@]1(C)CCC[C@]2(C)[C@H]3C[C@H]4C(C(C)C)=C[C@]3(CC[C@H]21)[C@@H]1C(=O)CCC(=O)[C@@H]14
inactive: [1] 57.3% | [2] 76.2% | [3] 87.7% | [4] 79.2% | [5] 59.2% | [6] 57% | [7] 29.5% | [8] 48.1% | [9] 54.1% | [10] 36.2% | [11] 71% | [12] 18.6% | [13] 45.3% | [14] 69% | [15] 15.3% | [16] 68.9% | [17] 59.6% | [18] 66.8% | [19] 56.9% | [20] 51.4%

CCOC(=O)c1c(C)nc2c(c1N)/C(=C/c1cccs1)C(=O)N2Cc1ccccc1
inactive: [1] 74.5% | [2] 77.5% | [3] 91.9% | [4] 68.8% | [5] 67.1% | [6] 60.4% | [7] 58.3% | [8] 77.9% | [9] 52.1% | [10] 61.3% | [11] 62% | [12] 34.7% | [13] 85.1% | [14] 55.4% | [15] 40% | [16] 74.7% | [17] 88% | [18] 90.7% | [19] 74%

CCC[S@](=O)c1ccc2nc(NC(=O)OC)[nH]c2c1
inactive: [1] 98.2% | [2] 89.9% | [3] 98.6% | [4] 84.6% | [5] 99.8% | [6] 96.5% | [7] 70.7% | [8] 75.6% | [9] 94.2% | [10] 100% | [11] 106% | [12] 92.3% | [13] 104% | [14] 96.4% | [15] 115% | [16] 102% | [17] 99.9% | [18] 96.6% | [19] 69.3% | [20] 98.9%

O=C(/C(=C/c1ccc([N+](=O)[O-])cc1)SCc1ccccc1)c1ccc(Cl)cc1
inactive: [1] 70.9% | [2] 68.4% | [3] 105% | [4] 80.3% | [5] 87.4% | [6] 71.1% | [7] 41.4% | [8] 82.7% | [9] 86.9% | [10] 70.3% | [11] 79.3% | [13] 85.3% | [14] 54.8% | [15] 67.3% | [16] 86.5% | [17] 90.3% | [18] 94.3% | [19] 90.2%
active: [12] 5.41%
